Screening results: PubChem, several laboratories
MsrA act = bovine MsrA enzyme activators, primary screen, biochemical, absorbance, HTS | Methionine sulfoxide reductase A (Bos taurus) | purified bovine MsrA, absorbance read-out | activation, % at 10.6 µM | hit rate 0.3% among 360,000; in the data active = activation above about 7.5%;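 also: 0% = vehicle and 100% = reference activator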
MsrA inhibitor = bovine MsrA enzyme inhibitors, primary screen, biochemical, absorbance, HTS; inhibition, % at 15.5 µM; Methionine sulfoxide reductase A (Bos taurus); hit rate 0.75% among 360,000; purified bovine MsrA, absorbance read-out;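 also: 0% = vehicle wells with enzyme and 100% = reference inhibitor wells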
PKA-R2B act = activators of PKA-R2B holoenzyme, primary screen, biochemical, fluorescence polarization, Cy5-IP20, human. PKA-R2B holoenzyme dissociation; R2B truncated from residue 108, S112A mutant; 0% DMSO only, 100% 113 µM cGMP. hit rate 0.079% among 340,000. activation, % at 11.4 µM;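 active = activation above a cutoff set at the mean over all compounds plus 3 SD, cut at about 18% in these data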;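 also: higher means more holoenzyme dissociation and a rise in polarization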
Target sequence (P31323 whole entry, looked up, other chains not shown, the tested form may be a part): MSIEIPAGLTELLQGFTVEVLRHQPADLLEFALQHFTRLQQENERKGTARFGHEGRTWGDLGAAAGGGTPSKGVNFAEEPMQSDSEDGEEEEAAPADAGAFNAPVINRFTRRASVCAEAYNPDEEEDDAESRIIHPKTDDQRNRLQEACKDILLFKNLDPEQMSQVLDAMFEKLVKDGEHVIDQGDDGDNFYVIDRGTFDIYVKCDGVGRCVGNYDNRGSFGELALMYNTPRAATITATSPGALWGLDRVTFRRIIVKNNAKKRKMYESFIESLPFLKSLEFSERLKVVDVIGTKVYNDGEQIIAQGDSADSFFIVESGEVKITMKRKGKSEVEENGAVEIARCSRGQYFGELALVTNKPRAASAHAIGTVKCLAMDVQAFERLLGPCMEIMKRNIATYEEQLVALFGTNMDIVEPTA
PKA-R1A act = activators of PKA-R1A holoenzyme, primary screen, biochemical, fluorescence polarization, Cy5-IP20, bovine R1A, mouse PKAc; cAMP-dependent protein kinase type I-alpha regulatory subunit (Bos taurus) + …; PKA-R1A dissociation; scaled: DMSO 0%, 113 µM cGMP 100%; activation, % at 11.4 µM; hit rate 0.083% among 340,000; AID 504707, 2011;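 active = percent activation above the mean of all tested compounds plus 3 SD, cut at about 19% in these data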;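 also: higher means more PKAc released from R1A so a rise in polarization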
SUMO Mot1 rescue = yeast Mot1-301 growth rescue at high temperature, primary screen, SUMOylation pathway inhibitor project, S. cerevisiae, ATP luminescence, 38.5C | growth rescue, % at 18.8 µM | hit rate 1% among 320,000 | S. cerevisiae Mot1-301 growth rescue; percent above DMSO median, 100 means doubled | AID 2716, 2010;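 active = every valid replicate shows activation above 250% relative to neutral control wells; inactive = the rest, any valid replicate at or below 250%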;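 also: OY570 slx delta 5 strain wells were the positive control but not used for scaling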
MsrA conf = bovine MsrA inhibitors, retest, confirmation, biochemical, absorbance, HTS | shares compounds with MsrA inhibitor | purified bovine MsrA, absorbance read-out | inhibition, % at 15.5 µM | hit rate 41% among 2,300 | AID 651822, 2012;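 also: coupled to thioredoxin reductase with NADPH and selenocystamine and DMSO as substrate; 0% = vehicle only and 100% = full effect of reference inhibitor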
Starred values were filed as active, the others as inactive; . = not tested or not shown. In the library only some 2% were active in any assay of this set; here they are far more common. Rule as the data show it, unless noted: active = inhibition above about 4.5%; inactive = the rest.

SMILES	MsrA act	MsrA inhibitor	PKA-R2B act	PKA-R1A act	SUMO Mot1 rescue	MsrA conf
Cc1ccc(C2=NN(S(C)(=O)=O)C(c3ccc4c(c3)OCO4)C2)cc1 (stereo not given)	-0.3	0.7	-2.5	3.3	-0.7	.
O=C(/C(C=Nc1cccc(C(F)(F)F)c1)=C(/O)c1ccco1)C(F)(F)F	-3.9	2.2	2.2	-5.2	-0.7	.
CCCN1CCCc2cc(CN)ccc21	-6.2	16.0*	-8.8	-12.8	15.4	-0.7
Cc1cc(-c2nc3ccccc3s2)ccc1N	-3.3	4.7*	-3.4	-2.1	.	3.0
COc1ccc2c(c1OC)C(=O)OC2Nn1cncn1 (stereo not given)	-2.5	-0.4	-19.3	-16.2	-9.0	.
COc1cc(/C=N/NC(=O)c2cc(-c3cccc(OC(C)C)c3)nc3ccccc23)ccc1O	-3.4	1.9	-3.8	-18.6	6.4	.
COc1ccccc1NS(=O)(=O)c1cc([N+](=O)[O-])ccc1N/N=C/c1c[nH]c2ccccc12	-0.9	0.0	2.6	-5.2	10.7	.
Cc1c(C(=O)N2CCN(S(C)(=O)=O)CC2)oc2ccccc12	-1.8	1.6	2.0	-0.4	-26.3	.
NS(=O)(=O)c1ccc(N=NN2CCCCC2)cc1	-5.0	5.3*	-12.8	-7.6	.	2.0
CCN(CC)CCCn1c2c(c(SCC(=O)Nc3cccc4ccccc34)nc1=O)CCC2	-2.6	1.0	2.8	-3.9	3.7	.
Fc1ccc(/C=N/Nc2nc3ccccc3[nH]2)cc1F	-4.2	2.5	2.4	-5.3	-12.4	.
Cc1cccc(Cl)c1NC(=O)N(C)c1ccccc1	.	-0.2	.	.	.	.
O=C(CCCN1C(=O)S/C(=C\c2ccccc2)C1=O)NNC(=O)c1ccccc1O	-6.4	4.7*	-8.4	6.6	-11.2	3.6
O=C(N/C(=C\c1ccc(Br)cc1)c1nc2ccccc2[nH]1)c1ccco1	-14.4	6.5*	-3.2	0.3	-6.4	4.3
O=C(NCc1ccco1)/C(=C/C=C/c1ccccc1)NC(=O)c1ccco1	-6.5	4.9*	2.6	5.0	-7.3	2.9
c1ccc(-c2nc3nc4ccccc4nc3n2CC2CCCO2)cc1 (stereo not given)	-4.8	5.2*	-4.0	-13.0	1.7	5.2*
Oc1oc(-c2ccccc2)nc1C=NCc1ccncc1	-1.3	5.9*	-7.1	-4.7	-2.3	4.5
COc1ccc(NC(=O)N(C)[C@H]2C[C@H]3c4[nH]c5c(-c6ccccc6)cccc5c4CCN3C(=O)[C@H]2[C@H](C)O)cc1	.	-0.8	.	.	.	.
Cc1nnn(-c2nonc2N)c1C(=O)N/N=C/c1ccccc1O	-0.3	0.4	-5.4	3.2	28.9	.
CC(=O)Nc1ccc(S(=O)(=O)n2cnc(C)c2)cc1	-8.6	-0.4	-5.0	-8.3	-8.5	.
Cc1nnc(Nc2ccc(F)cc2)c2ccccc12	2.8	1.1	3.4	2.6	9.8	.
N#Cc1cnn(-c2cc(Cl)ccc2Cl)c1N	-6.6	0.4	-4.1	-1.4	.	.
O=C(NC(CC1=CCCCC1)c1ccccc1)C(F)(F)F (stereo not given)	.	-0.2	.	.	.	.
Cc1cc(C)nc(Nc2ncc(O)n2-c2ccc(C)c(Cl)c2)n1	-3.6	9.1*	-2.0	3.2	9.4	5.4*
C/C(=C\C=C\c1ccccc1)C(=O)c1c(C)cc(C)[nH]c1=O	-8.4	7.4*	2.0	-16.2	6.0	5.9*
SMILES	MsrA act	MsrA inhibitor	PKA-R2B act	PKA-R1A act	SUMO Mot1 rescue	MsrA conf
N#C/C(=N/Nc1ccc(S(=O)(=O)N2CCOCC2)cc1)C(N)=O	-3.7	6.6*	5.4	4.1	-8.9	3.4
CCOc1ccc(N2C(=O)CC(Sc3nc4ccc(OCC)cc4s3)C2=O)cc1 (stereo not given)	-0.1	-0.2	4.9	4.8	41.5	.
COc1ccccc1NS(=O)(=O)c1cc([N+](=O)[O-])ccc1N/N=C/c1sc(N2CCOCC2)nc1-c1ccccc1	-2.1	10.7*	-2.5	1.8	4.5	7.0*
COc1ccc(/C=N/Nc2cn[nH]c(=O)c2Cl)cc1	-7.6	5.4*	-1.4	-4.8	-10.1	5.9*
Cc1ccsc1/C=N/n1c(C2CCCCC2)n[nH]c1=S	-4.1	10.8*	-10.1	-14.6	26.2	6.1*
Cc1cccc(C)c1N1C(=O)CC(Sc2ccccc2N)C1=O (stereo not given)	1.2	0.3	2.3	-7.4	.	.
O=C1C=C(c2ccccc2Oc2ccccc2)C[C@@H](c2ccc3c(c2)OCO3)C1	-0.8	-0.2	-24.1	0.1	-7.8	.
CCOc1cc(/C=N/NC(=O)N/N=C/c2ccc(O)c(OCC)c2)ccc1O	.	5.5*	.	.	7.2	4.2
COCCn1c(=NC(=O)c2ccc(S(=O)(=O)N3CCc4ccccc4C3)cc2)sc2cc(S(N)(=O)=O)ccc21	-9.3	5.9*	-9.9	-7.6	.	3.7
COC1C(OC(=O)/C=C/C=C/C=C/C=C/C(=O)O)CCC2(CO2)C1C1(C)OC1CC=C(C)C (stereo not given) (tested in a mixture with another compound)	-5.1	8.8*	4.6	0.0	.	11.8*
CCCCc1c(-c2ccccc2OC)ncn1Cc1ccc(F)cc1F	.	1.3	.	.	.	.
COCCCNC(=S)N(CCCO)Cc1cc2cc3c(cc2[nH]c1=O)OCCO3	-2.2	5.0*	-7.7	-6.2	-1.9	2.1
O=C(CSc1cccc[n+]1[O-])N1CCCCCC1	-5.4	-0.6	-2.9	4.3	-0.5	.
O=c1[nH]nc(N/N=C/c2ccccc2OC(F)F)c(=O)[nH]1	-4.4	5.0*	4.3	1.2	7.8	3.2
CC1(C)C2CCC(CN=C(N)CSS(=O)(=O)O)C1C2 (stereo not given)	-9.3	20.7*	2.5	-6.6	.	8.8*
N#Cc1c(N2CCCC2)ccc(Br)c1Cl	-11.2	6.0*	-3.8	-2.3	118.8	9.0*
O=[N+]([O-])c1ccc(Sc2nnnn2-c2ccccc2)nc1	.	4.8*	.	.	.	1.6
C=CCNc1sc(C(=O)C2CC2)c(N)c1C#N	-8.0	6.4*	-2.2	-5.5	-0.8	4.8*
O=C(NCc1ccco1)/C(=C\C=C\c1ccccc1)NC(=O)c1ccccc1Br	-5.6	5.0*	-6.9	-10.2	35.6	2.5
COC(=O)c1ccccc1S(=O)(=O)N1CCC(NC(=O)c2ccccc2)CC1	-3.0	-1.1	0.0	-10.5	377.1	.
Cc1ccc(S(=O)(=O)N(C)CC(=O)O/N=C(\N)c2cccc([N+](=O)[O-])c2)cc1	-0.7	-0.7	2.0	-14.4	1.1	.
O=C(NCc1ccco1)/C(=C\C=C\c1ccccc1)NC(=O)c1ccco1	-6.3	2.8	-11.0	-5.4	14.6	.
COc1ccc(/C=C/C(=O)NC(=S)NNC(=O)c2cccnc2)cc1	-2.5	6.0*	-7.2	-4.7	40.0	5.2*
